Source: PubChem BioAssay AID1159580 (chemical genetic matrix, 2015)
About 2,000 (36%) of roughly 5,500 compounds were called active. Roughly 18% stayed inconclusive and do not appear here. Some of the results follow. Values without a mark were called inactive. Cut-off read from the data, not from the text of the source: active = normalized growth mostly below about 0.91 (no sharp cut-off); inconclusive = no clear call, values can overlap the other calls; inactive = mostly above about 0.92.

Assay: chemical genetic growth profiling, strain panel (AID 1159580);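 note: tested at 20 µM; growth read once vehicle control cultures reached saturation at 30 °C; 1 = growth at the plate median or of vehicle wells; lower values mean less growth of the strain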
Settings: S. cerevisiae deletion strains, growth OD

## COc1ccc(-c2cc(=O)c3ccccc3o2)cc1OC
Locus YAL013W, strain DEP1, hits give low values
  normalized growth: 1.01
Locus YAL021C, strain ccr4, hits give low values
  normalized growth: 0.942
Locus YAL026C, strain drs2, hits give low values
  normalized growth: 0.838 (active)
Locus YAL030W, strain snc1, hits give low values
  normalized growth: 0.91 (active)
Locus YBL061C, strain skt5, hits give low values
  normalized growth: 0.898 (active)
Locus YBR009C, strain hhf1, hits give low values
  normalized growth: 0.772 (active)
Locus YBR021W, strain FUR4, hits give low values
  normalized growth: 0.896
Locus YBR023C, strain chs3, hits give low values
  normalized growth: 0.842 (active)
Locus YBR171W, strain sec66, hits give low values
  normalized growth: 0.917
Locus YBR229C, strain ROT2, hits give low values
  normalized growth: 1.04
Locus YBR231C, strain swc5, hits give low values
  normalized growth: 0.83 (active)
Locus YBR279W, strain paf1, hits give low values
  normalized growth: 0.9 (active)
Locus YCL011C, strain gbp2, hits give low values
  normalized growth: 0.824 (active)
Locus YCL016C, strain dcc1, hits give low values
  normalized growth: 0.871 (active)
Locus YCL029C, strain bik1, hits give low values
  normalized growth: 0.974
Locus YCL061C, strain MRC1, hits give low values
  normalized growth: 0.904 (active)
Locus YCL069W, strain vba3, hits give low values
  normalized growth: 0.921 (active)
Locus YCR088W, strain abp1, hits give low values
  normalized growth: 0.929
Locus YDL005C, strain med2, hits give low values
  normalized growth: 0.919
Locus YDL035C, strain GPR1, hits give low values
  normalized growth: 0.824 (active)
Locus YDL040C, strain nat1, hits give low values
  normalized growth: 0.939
Locus YDL074C, strain BRE1, hits give low values
  normalized growth: 0.981
Locus YDL101C, strain DUN1, hits give low values
  normalized growth: 1.02
Locus YDL185W, strain tfp1, hits give low values
  normalized growth: 1.03
Locus YDL192W, strain arf1, hits give low values
  normalized growth: 0.989
Locus YDR001C, strain nth1, hits give low values
  normalized growth: 0.93
Locus YDR069C, strain doa4, hits give low values
  normalized growth: 0.897 (active)
Locus YDR101C, strain arx1, hits give low values
  normalized growth: 0.95
Locus YDR137W, strain rgp1, hits give low values
  normalized growth: 0.681 (active)
Locus YDR150W, strain NUM1, hits give low values
  normalized growth: 1.05
Locus YDR159W, strain sac3, hits give low values
  normalized growth: 0.904
Locus YDR162C, strain NBP2, hits give low values
  normalized growth: 1.01
Locus YDR195W, strain ref2
  normalized growth: 1.13
Locus YDR297W, strain sur2, hits give low values
  normalized growth: 0.927
Locus YDR318W, strain mcm21, hits give low values
  normalized growth: 0.999
Locus YDR334W, strain swr1, hits give low values
  normalized growth: 0.922
Locus YDR335W, strain msn5, hits give low values
  normalized growth: 0.925
Locus YDR388W, hits give low values
  normalized growth: 1.01
Locus YDR392W, strain spt3, hits give low values
  normalized growth: 0.41 (active)
Locus YDR502C, strain sam2, hits give low values
  normalized growth: 0.925
Locus YEL003W, strain gim4, hits give low values
  normalized growth: 0.9 (active)
Locus YEL037C, strain rad23, hits give low values
  normalized growth: 0.872 (active)
Locus YEL061C, strain CIN8 (second series), hits give low values
  normalized growth: 0.913 (active)
Locus YEL061C, strain CIN8, hits give low values
  normalized growth: 1.03
Locus YER015W, strain faa2, hits give low values
  normalized growth: 0.932
Locus YER016W, strain bim1, hits give low values
  normalized growth: 0.933
Locus YER110C, hits give low values
  normalized growth: 1.04
Locus YER111C, strain swi4, hits give low values
  normalized growth: 0.913
Locus YER155C, strain BEM2 (second series), hits give low values
  normalized growth: 0.381 (active)
Locus YER155C, strain BEM2, hits give low values
  normalized growth: 1.07
Locus YER167W, strain BCK2, hits give low values
  normalized growth: 1.05
Locus YFR010W, strain ubp6, hits give low values
  normalized growth: 0.889 (active)
Locus YGL078C, strain dbp3, hits give low values
  normalized growth: 0.869 (active)
Locus YGL086W, strain mad1, hits give low values
  normalized growth: 0.982
Locus YGL167C, strain pmr1, hits give low values
  normalized growth: 0.878 (active)
Locus YGL173C, strain kem1, hits give low values
  normalized growth: 0.897 (active)
Locus YGL227W, strain vid30, hits give low values
  normalized growth: 0.912 (active)
Locus YGL240W, strain doc1, hits give low values
  normalized growth: 0.772 (active)
Locus YGL248W, strain PDE1, hits give low values
  normalized growth: 0.97
Locus YGL253W, strain hxk2, hits give low values
  normalized growth: 0.718 (active)
Locus YGR135W, strain pre9, hits give low values
  normalized growth: 0.955
Locus YGR252W, strain gcn5, hits give low values
  normalized growth: 0.819
Locus YHR013C, strain ard1, hits give low values
  normalized growth: 0.789 (active)
Locus YHR027C, strain rpn1, hits give low values
  normalized growth: 0.93
Locus YHR030C, strain SLT2, hits give low values
  normalized growth: 1.06
Locus YHR079C, strain IRE1 (second series), hits give low values
  normalized growth: 1.03
Locus YHR094C, strain hxt1, hits give low values
  normalized growth: 1.03
Locus YHR129C, strain ARP1, hits give low values
  normalized growth: 1.03
Locus YHR142W, strain chs7, hits give low values
  normalized growth: 0.683 (active)
Locus YHR200W, strain rpn10, hits give low values
  normalized growth: 1.03
Locus YIL066C, strain RNR3, hits give low values
  normalized growth: 1.01
Locus YIL073C, strain SPO22, hits give low values
  normalized growth: 0.925
Locus YIL125W, strain kgd1, hits give low values
  normalized growth: 0.976
Locus YIR030C, strain dcg1, hits give low values
  normalized growth: 1.02
Locus YJL092W, strain hpr5, hits give low values
  normalized growth: 0.923
Locus YJL095W, strain BCK1 (second series), hits give low values
  normalized growth: 0.823 (active)
Locus YJL095W, strain BCK1, hits give low values
  normalized growth: 0.973
Locus YJL115W, strain asf1, hits give low values
  normalized growth: 0.928
Locus YJL129C, strain trk1, hits give low values
  normalized growth: 0.901
Locus YJL134W, strain LCB3, hits give low values
  normalized growth: 1.05
Locus YJL154C, strain vps35, hits give low values
  normalized growth: 0.938
Locus YJL164C, strain tpk1, hits give low values
  normalized growth: 0.855 (active)
Locus YJL166W, strain qcr8, hits give low values
  normalized growth: 0.824 (active)
Locus YJL168C, strain set2, hits give low values
  normalized growth: 1.03
Locus YJL187C, strain SWE1 (second series), hits give low values
  normalized growth: 0.982
Locus YJL187C, strain SWE1, hits give low values
  normalized growth: 0.913 (active)
Locus YJR043C, strain POL32, hits give low values
  normalized growth: 0.979
Locus YJR075W, strain HOC1, hits give low values
  normalized growth: 1.03
Locus YKL009W, strain mrt4, hits give low values
  normalized growth: 0.801 (active)
Locus YKL068W, hits give low values
  normalized growth: 1.03
Locus YKL085W, strain MDH1 (second series), hits give low values
  normalized growth: 1.03
Locus YKL085W, strain MDH1, hits give low values
  normalized growth: 1.03
Locus YKL160W, strain elf1, hits give low values
  normalized growth: 0.862 (active)
Locus YKL190W, strain CNB1, hits give low values
  normalized growth: 1.03
Locus YKR001C, strain vps1, hits give low values
  normalized growth: 0.96
Locus YKR026C, strain gcn3, hits give low values
  normalized growth: 0.93
Locus YKR091W, strain srl3, hits give low values
  normalized growth: 0.935
Locus YLL001W, strain dnm1, hits give low values
  normalized growth: 0.874 (active)
Locus YLL026W, hits give low values
  normalized growth: 0.899 (active)
Locus YLL041C, strain sdh2, hits give low values
  normalized growth: 0.941
Locus YLR027C, strain aat2, hits give low values
  normalized growth: 0.926
Locus YLR039C, strain RIC1, hits give low values
  normalized growth: 0.963
Locus YLR058C, strain SHM2, hits give low values
  normalized growth: 1.01
Locus YLR102C, strain apc9, hits give low values
  normalized growth: 1.03
Locus YLR221C, strain rsa3, hits give low values
  normalized growth: 0.872 (active)
Locus YLR258W, strain gsy2, hits give low values
  normalized growth: 0.859 (active)
Locus YLR262C, strain YPT6 (second series), hits give low values
  normalized growth: 0.728 (active)
Locus YLR262C, strain YPT6, hits give low values
  normalized growth: 0.875
Locus YLR268W, strain sec22, hits give low values
  normalized growth: 0.936
Locus YLR320W, strain mms22, hits give low values
  normalized growth: 0.597 (active)
Locus YLR330W, strain CHS5, hits give low values
  normalized growth: 1.04
Locus YLR342W, strain FKS1 (second series), hits give low values
  normalized growth: 0.873
Locus YLR342W, strain FKS1, hits give low values
  normalized growth: 0.904 (active)
Locus YLR357W, strain rsc2, hits give low values
  normalized growth: 0.948
Locus YLR370C, strain arc18, hits give low values
  normalized growth: 0.894 (active)
Locus YLR371W, strain rom2, hits give low values
  normalized growth: 1.04
Locus YLR384C, strain iki3, hits give low values
  normalized growth: 0.935
Locus YLR418C, strain cdc73, hits give low values
  normalized growth: 0.918
Locus YML016C, strain PPZ1, hits give low values
  normalized growth: 1.05
Locus YML032C, strain rad52, hits give low values
  normalized growth: 0.96
Locus YML120C, strain ndi1, hits give low values
  normalized growth: 0.837 (active)
Locus YML124C, strain tub3, hits give low values
  normalized growth: 1.04
Locus YMR058W, strain fet3, hits give low values
  normalized growth: 0.852 (active)
Locus YMR078C, strain ctf18, hits give low values
  normalized growth: 1.02
Locus YMR125W, strain sto1, hits give low values
  normalized growth: 0.795 (active)
Locus YMR129W, hits give low values
  normalized growth: 0.945
Locus YMR205C, strain PFK2, hits give low values
  normalized growth: 0.768 (active)
Locus YMR223W, strain ubp8, hits give low values
  normalized growth: 0.99
Locus YMR231W, strain pep5, hits give low values
  normalized growth: 0.946
Locus YMR307W, strain GAS1, hits give low values
  normalized growth: 0.955
Locus YNL067W, strain RPL9B, hits give low values
  normalized growth: 0.969
Locus YNL071W, strain lat1, hits give low values
  normalized growth: 0.665 (active)
Locus YNL209W, strain ssb2, hits give low values
  normalized growth: 0.936
Locus YNL233W, strain BNI4, hits give low values
  normalized growth: 1.02
Locus YNL248C, strain rpa49, hits give low values
  normalized growth: 0.884 (active)
Locus YNL250W, strain rad50, hits give low values
  normalized growth: 0.993
Locus YNL271C, strain bni1, hits give low values
  normalized growth: 0.995
Locus YNL298W, strain CLA4, hits give low values
  normalized growth: 0.934
Locus YNL307C, strain MCK1, hits give low values
  normalized growth: 1.02
Locus YNL322C, strain KRE1 (second series), hits give low values
  normalized growth: 0.953
Locus YNR049C, strain mso1, hits give low values
  normalized growth: 0.916 (active)
Locus YNR052C, strain pop2, hits give low values
  normalized growth: 0.918
Locus YOL006C, strain TOP1, hits give low values
  normalized growth: 0.93
Locus YOL012C, strain htz1
  normalized growth: 1.9
Locus YOL147C, strain pex11, hits give low values
  normalized growth: 1.03
Locus YOR001W, strain rrp6, hits give low values
  normalized growth: 0.864 (active)
Locus YOR061W, strain CKA2, hits give low values
  normalized growth: 1.02
Locus YOR069W, strain VPS5, hits give low values
  normalized growth: 1.02
Locus YOR070C, strain gyp1, hits give low values
  normalized growth: 0.901 (active)
Locus YOR080W, strain dia2, hits give low values
  normalized growth: 0.928
Locus YOR083W, strain WHI5, hits give low values
  normalized growth: 0.862 (active)
Locus YOR106W, strain vam3, hits give low values
  normalized growth: 0.806 (active)
Locus YOR136W, strain idh2, hits give low values
  normalized growth: 1.02
Locus YOR144C, strain elg1, hits give low values
  normalized growth: 0.994
Locus YOR184W, strain ser1, hits give low values
  normalized growth: 0.802 (active)
Locus YOR265W, strain rbl2, hits give low values
  normalized growth: 0.935
Locus YOR270C, strain vph1, hits give low values
  normalized growth: 0.539 (active)
Locus YOR290C, strain snf2, hits give low values
  normalized growth: 0.734 (active)
Locus YOR316C, strain cot1, hits give low values
  normalized growth: 1.03
Locus YPL051W, strain arl3, hits give low values
  normalized growth: 0.854 (active)
Locus YPL078C, strain atp4, hits give low values
  normalized growth: 0.825 (active)
Locus YPL106C, strain sse1, hits give low values
  normalized growth: 0.788 (active)
Locus YPL240C, strain hsp82, hits give low values
  normalized growth: 0.923 (active)
Locus YPR119W, strain clb2, hits give low values
  normalized growth: 1.04
Locus YPR141C, strain kar3, hits give low values
  normalized growth: 1.04
Locus YPR163C, strain tif3, hits give low values
  normalized growth: 0.993
Locus YPR167C, strain met16, hits give low values
  normalized growth: 1.02
Strain wtn01, hits give low values
  normalized growth: 0.93
